# Data published in publication PMC5540273 (PLoS ONE, 2017).
# Test system: T1, PIP5K2C
# T1 construct: gene PIP4K2C
# 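Note: kd values determined as follow-up on hits from a single-replicate KINOMEscan panel screen.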
row,Structure (SMILES),Kd
1,Nc1nccc(-c2c(-c3ccc(F)cc3)ncn2C2CCN(Cc3ccccc3)CC2)n1 [SB-219980],93 nM
2,CC(=O)c1c(C)c2cnc(Nc3ccn(C)n3)nc2n(C2CCCC2)c1=O,110 nM
3,CS(=O)(=O)Cc1ccc(Nc2nccc(-c3c(-c4cccc(NC(=O)C5CCCCC5)c4)nn4ncccc34)n2)cc1 [GSK350559],60 nM

# Test system: PRKD3
row,Structure (SMILES),Kd
1,FC(F)(F)c1ccccc1-c1cc(-c2c[nH]nc2-c2ccccn2)ccn1 [GW679396],> 10 µM
2,COc1ccc(Nc2nccc(-c3ccc(NC(=O)c4cc5cc(F)ccc5[nH]4)cc3)n2)cc1 [GSK1229496],> 10 µM
3,COc1cccc(C2=C(Nc3cc(Cl)c(O)c(Cl)c3)C(=O)NC2=O)c1 [SB-390767],> 10 µM
4,CS(=O)(=O)CCNCc1nc(-c2ccc3ncnc(Nc4ccc(OCc5ccccc5)c(Cl)c4)c3c2)cs1.Cl [GW582764],> 10 µM
5,COC(=O)C(Cc1ccccc1)NC(=O)NC1CCN(c2ccnc(Nc3ccc(F)cc3)n2)C1 (stereo not shown) [GSK1379714],> 10 µM
6,Cc1ccccc1-c1cc(-c2c[nH]nc2-c2ccccn2)ccn1 [GW680061],> 10 µM
7,COc1ccc(Nc2nccc(N3CCC(NC(=O)c4cc5ccccc5s4)C3)n2)cc1 (stereo not shown) [GSK1379738],> 10 µM

# Test system: PRKG2
row,Structure (SMILES),Kd
1,Cn1cncc1-c1cc2c(Nc3ccc(OCc4ccccc4)cc3)ncnc2cn1 [GW281179],3.3 µM
2,NS(=O)(=O)c1cccc(N/C=C2\C(=O)Nc3ccc(S(=O)(=O)Cc4c(Cl)cccc4Cl)cc32)c1 [GSK398099],> 10 µM
3,CNc1cc(-c2ccc3c(N)n[nH]c3c2)nc(N)n1 [GSK2224810],0.039 µM
4,CC[C@@H]1CO[C@H](C(=O)Nc2ccccc2)CN1c1cc(-c2ccc3c(N)n[nH]c3c2)nc(NC)n1 [GSK2376236],0.4 µM
5,CNC(=O)c1ccc(C)c(-n2c(C)cc(OCc3ccc(F)cc3F)c(Br)c2=O)c1,> 10 µM
6,Cc1c(Cn2c(C)c(C)n3c(=O)cc(N4CCOCC4)nc23)cccc1C(F)(F)F [GSK2328680],> 10 µM
7,COc1ccc(Nc2nccc(N3CCC(NC(=O)C(C)c4ccc(Cl)cc4)C3)n2)cc1 (stereo not shown) [GSK1379735],> 10 µM
8,Cn1cncc1C(=O)NC1CCN(c2ccnc(Nc3ccc(F)cc3)n2)C1 (stereo not shown) [GSK1379717],> 10 µM
9,Cn1cnc2c(N)ncnc21 [SKF-97623],> 10 µM
